From PubChem
The list is not random: actives were taken first. Their share in the collection is about 2.4%.
WRN inhibitor: inhibitors of human WRN helicase; WRN helicase unwinding, fluorescent forked duplex, kinetic; Potency, µM (series often up to 114 µM), without a hit: at the highest dose activity change, negative = inhibition, actives largely listed as inhibitors; 360,000 tested, 0.46% active; AID 651768; also: potency is read from the fitted curve at half-maximal effect; % is scaled to controls: 0 for no effect and ±100 for the full control effect; nearly all actives have a fitted effect of over 55% in size
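Primary qHTS, 1536-well format. 20 nM WRN + compound, 15 min RT; start with 100 nM forked fluorophore/quencher duplex, 2 mM ATP (final); kinetic read ex 525/em 598 nm.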
Pol kappa inh: inhibitors of human DNA polymerase kappa. AID 588579. Potency, µM (titrated, usually from 107 µM), without a hit: top-dose activity, negative = inhibition, hits mostly inhibitors. Q9UBT6. 400,000 tested, 0.53% active. purified Pol kappa, fluorescent DNA synthesis assay, 10 min; also: potency is read from the fitted curve at half-maximal effect; % is scaled to controls: 0 for no effect and ±100 for the full control effect
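Activity was followed as the change in fluorescence between reads at 0 and 10 min after starting the reaction with 50 nM substrate. Beforehand, 10 nM polymerase had been preincubated with compound for 15 min at room temperature.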
Pol eta inh: blocks human DNA polymerase eta activity; 390,000 tested, 1.2% active; Q9Y253; recombinant Pol eta, fluorescent DNA replication assay; Potency, µM (series often up to 114 µM), inactives show at the top dose activity change, negative = inhibition, actives largely listed as inhibitors; also: potency is read from the fitted curve at half-maximal effect; % is scaled to controls: 0 for no effect and ±100 for the full control effect
Target sequence (Q9Y253 whole entry, looked up): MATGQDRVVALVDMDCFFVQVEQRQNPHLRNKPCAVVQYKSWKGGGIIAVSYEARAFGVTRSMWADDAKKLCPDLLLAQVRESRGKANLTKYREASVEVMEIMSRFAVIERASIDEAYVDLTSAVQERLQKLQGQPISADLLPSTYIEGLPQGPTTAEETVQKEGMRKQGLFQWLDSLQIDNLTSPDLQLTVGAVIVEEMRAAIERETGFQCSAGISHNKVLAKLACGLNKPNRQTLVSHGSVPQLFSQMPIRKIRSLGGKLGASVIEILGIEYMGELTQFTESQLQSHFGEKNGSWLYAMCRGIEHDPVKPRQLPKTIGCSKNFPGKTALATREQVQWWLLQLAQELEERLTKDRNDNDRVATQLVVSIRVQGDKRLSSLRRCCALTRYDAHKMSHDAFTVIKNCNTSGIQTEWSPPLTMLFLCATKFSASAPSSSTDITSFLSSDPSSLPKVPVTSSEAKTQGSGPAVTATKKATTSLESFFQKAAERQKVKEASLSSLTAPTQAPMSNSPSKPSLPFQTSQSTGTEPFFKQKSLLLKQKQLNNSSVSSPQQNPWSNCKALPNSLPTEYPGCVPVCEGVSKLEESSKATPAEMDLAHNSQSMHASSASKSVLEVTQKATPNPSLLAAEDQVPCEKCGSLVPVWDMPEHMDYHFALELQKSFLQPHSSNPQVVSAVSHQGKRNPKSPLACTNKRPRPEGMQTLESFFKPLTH
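Fluorescent replication assay: 50 nM final substrate added after a 15 min room-temperature compound preincubation with 10 nM enzyme. Signal taken at 0 min and again at 10 min.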
FEN1 inh: blocks human flap endonuclease 1; Recombinant FEN1 flap cleavage, fluorescence, 15 min; 390,000 tested, 0.35% active; Potency, µM (titrated, usually from 114 µM), for the others: at the top dose activity change, negative = inhibition, hits mostly inhibitors; also: potency is read from the fitted curve at half-maximal effect; % is scaled to controls: 0 for no effect and ±100 for the full control effect; nearly all actives have a fitted effect of over 65% in size
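In this screen, 50 nM flap DNA substrate was added to 10 nM FEN1 pretreated with compound for 15 min at room temperature; cleavage was followed with reads at 0 and 15 min, and Hill fitting gave concentration–response parameters.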
POLI inh: DNA polymerase iota (human) inhibition; Potency, µM (titrated, usually from 115 µM), for the others: top-dose activity, negative = inhibition, hits mostly inhibitors; Pol iota fluorescent replication assay, 10 min; 390,000 tested, 1% active; Q9UNA4; AID 588590; also: potency is read from the fitted curve at half-maximal effect
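Fluorescent replication assay read twice, at 0 min and 10 min after adding 50 nM (final) substrate. Enzyme (10 nM) and compounds were first incubated 15 min at room temperature; enzyme-free buffer wells were negative controls.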
Pol beta inh-1: blocks human DNA polymerase beta activity; P06746; Pol beta primer extension/strand displacement, fluorescence kinetic; Potency, µM (doses to about 114 µM), for the others: at the highest dose activity change, negative = inhibition, usual class: inhibitors; 340,000 tested, 1.3% active; also: potency is read from the fitted curve at half-maximal effect; % is scaled to controls: 0 for no effect and ±100 for the full control effect
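Enzyme-only controls used 10 nM Pol beta; buffer lacking enzyme served as negative control. Compound preincubated 15 min, then 50 nM substrate added; 0 and 10 min reads at room temperature.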
Pol beta inh-2: Human Pol beta inhibitor hit validation; 250 tested, 87% active; shares compounds with Pol beta inh-1; Potency, µM, actives largely listed as inhibitors; Pol beta primer extension/strand displacement, fluorescence kinetic; calls by dose curve; also: potency is read from the fitted curve at half-maximal effect
Klenow inh: inhibits Klenow fragment polymerase in counter-screen | activity change, negative = inhibition, % at 57.1 µM | Klenow exo- polymerase counter-screen, fluorescent DNA substrate | shares compounds with Pol beta inh-1 | AID 540300 | 250 tested, under 10 active
HIV RT inh: counter-screen for DNA polymerase beta inhibitors: HIV-1 RT inhibition; AID 540301; 250 tested, under 10 active; shares compounds with Pol beta inh-1; HIV-1 RT polymerase activity, counter-screen; activity % (negative = inhibition, positive = activation), % at 57.1 µM
POLB inh gel: validation of human DNA polymerase beta inhibitors; 110 tested, 91% active; radiolabeled primer extension gel assay, phosphorimager; shares compounds with Pol beta inh-1; inhibition, % at 10 µM;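 active = inhibition at 10 µM of 30% or more; inconclusive = no clear call, values can overlap the other calls; inactive = inhibition at 10 µM under 30%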
* marks the source's active call; other numbers are inactive results; ? = inconclusive; nt = no result given; ! = a repeat was not active; [ ] = another dose, or the depositor's remark. Unless noted, calls follow the shape of the dose curve; as a rule, active = well fitted curve in the direction sought with a large enough effect; inconclusive = small, poorly fitted or top-dose-only effect, or another doubt; inactive = no such curve, though single readings can be large; an effect the other way counts as inactive or inconclusive.

SMILES	WRN inhibitor	Pol kappa inh	Pol eta inh	FEN1 inh	POLI inh	Pol beta inh-1	others
NS(=O)(=O)c1ccc(CCNC(=O)c2cc(-c3ccco3)nc3ccccc23)cc1	-11%	-20%	?	-3%	-20%	nt
COc1ccc(C(=O)Nc2ccc3c(c2)C(=O)c2ccccc2C3=O)cc1OC	-33%	-10%	?	-15%	-5%	2.2µM*	Pol beta inh-2=22*;Klenow inh=-15;HIV RT inh=23;POLB inh gel=70*
CCOC(=O)Cc1csc(NC(=O)Cc2cccs2)n1	-17%[57.1 µM]	?	18µM*	-12%	?	14µM*	Pol beta inh-2=?;Klenow inh=-5;HIV RT inh=15
Cc1nn(C(C)(C)C)c(NC(=O)c2ccccc2)c1C#N	-1%	-5%	-7%	15%	-22%	-3%
Cc1ccc(NC(=O)COc2cccc(/C=C3\SC(=S)N(CCC(=O)O)C3=O)c2)cc1Cl	-15%[11.6 µM]	79µM*	45µM*	0%	50µM*	?
CCOCCn1ccc2c(OCC(=O)Nc3ccc(OC(F)(F)F)cc3)cccc2c1=O	nt	-6%[60.1 µM]	-17%	21%	26%	-28%
CCCCCCC[n+]1ccc(/C=C/c2c[nH]c3ccccc23)c2ccccc21	nt	32µM*	nt	25µM*	?	nt
Cc1ccc(CNC(=O)CSc2ncc(S(=O)(=O)c3ccc(C)c(Cl)c3)c(=O)[nH]2)cc1	nt	-8%[60.1 µM]	-9%	16%	-8%	-12%
Nc1nnc(CC(=O)N/N=C/c2ccc(-c3ccc(F)cc3)o2)s1	-14%	-9%	-10%	3%	?	-15%
CCN(CC)S(=O)(=O)c1ccc(N2CCOCC2)c(NC(=O)c2c3c(nc4ccccc24)CCC3)c1	-26%	?	35µM*	-6%	32µM*	8.9µM*	Pol beta inh-2=25*;Klenow inh=-22;HIV RT inh=19;POLB inh gel=88*
O=C(COC(=O)c1ccccc1Oc1ccccc1)NCc1ccco1	?	79µM*	14µM*	?	?	20µM*	Pol beta inh-2=35*;Klenow inh=-4;HIV RT inh=?
CC(=O)N1CCc2c(sc3c2c(=O)n(-c2ccc(C)cc2)c(=O)n3Cc2ccccc2C)C1	nt	-15%	-10%	-13%	-11%	-6%
Fc1cccc(CSc2nc3ncc(Cl)cc3[nH]2)c1	-5%[11.6 µM]	-10%	-22%	5%	71µM*	35µM*
O=c1c2ccccc2oc2ccc(NCCCn3ccnc3)cc12	-10%	-2%	-12%	?	-8%	34%
COc1cc(OC)c(OC)cc1/C=C1\Oc2cc(OS(C)(=O)=O)ccc2C1=O	?	?	50µM*	-29%	20µM*	11µM*	Pol beta inh-2=35*;Klenow inh=-30;HIV RT inh=17;POLB inh gel=96*
COc1ccc(NC(=O)c2ccc(NCCN3C(=O)CCC3=O)c([N+](=O)[O-])c2)cc1	-4%[11.6 µM]	?	?	-5%	-27%	13µM*	Pol beta inh-2=?;Klenow inh=-7;HIV RT inh=21;POLB inh gel=?
O=[N+]([O-])c1cc(CN2CCOCC2)c2cccnc2c1O	-23%	?	8.9µM*	28µM*	?	2.5µM*	Pol beta inh-2=4.5*;Klenow inh=11;HIV RT inh=20
O=C(Nc1nccs1)[C@@H]1CC=C[C@@H]2CCN(C3CC3)C(=O)[C@@H]21	nt	-6%	nt	20%	4%	nt
COc1ccc(-c2nn(C)c3sc(C(=O)NCc4ccco4)cc23)cc1OC	-17%	-15%	?	16%	?	13µM*	Pol beta inh-2=14*;Klenow inh=-5;HIV RT inh=26
CN(C)CCNC(=O)C(=O)Nc1cc2c3c(c1)CCN3C(=O)CC2	2%[11.6 µM]	?	4%	-17%	40µM*	31%
O=C(c1c[nH]c2ccc(S(=O)(=O)Nc3ccccc3F)cc2c1=O)N1CCCCCC1	nt	-15%	0%	-12%	?	17%
O=C(O)CN1C(=O)/C(=C\c2cc(Br)ccc2OCc2ccccc2Cl)SC1=S	56µM*	-35%	40µM*	?	?	32µM*
O=C(Nc1nc(-c2ccco2)c(-c2ccco2)s1)C1CC(=O)N(c2ccc3c(c2)OCCO3)C1 (centres undefined)	13µM*	20µM*	8.9µM*	?	7.9µM*	8.9µM*	Pol beta inh-2=?;Klenow inh=-26;HIV RT inh=-3;POLB inh gel=97*
COc1ccc(C2=Nn3c(nnc3-c3ccccc3F)SC2)cc1OC1CCCC1	nt	50µM*	-15%	?	-10%	nt
Cc1c2cnn(CC(=O)Nc3c(F)c(F)cc(F)c3F)c(=O)c2c(C)n1Cc1ccc(F)cc1	nt	nt	nt	nt	nt	8.9µM*	Pol beta inh-2=25*;Klenow inh=-33;HIV RT inh=-6;POLB inh gel=100*
SMILES	WRN inhibitor	Pol kappa inh	Pol eta inh	FEN1 inh	POLI inh	Pol beta inh-1	others
COC(=O)c1ccc(CSc2nc3scc(-c4cccs4)c3c(=O)[nH]2)o1	?	?	?	-9%	?	20µM*	Pol beta inh-2=32*;Klenow inh=-9;HIV RT inh=22;POLB inh gel=98*
Cc1ccccc1NS(=O)(=O)c1ccc2[nH]cc(C(=O)N(C)Cc3ccco3)c(=O)c2c1	-24%	?	8.9µM*	-2%	?	20µM*
O=C(CCCCCn1c(=O)[nH]c2ccccc2c1=O)NCc1cccc(Cl)c1	nt	-5%[60.1 µM]	-3%	-5%	0%	10%
Cc1nc(-n2nc(C)c(CCC(C)C)c2C)sc1C(=O)Nc1ccc(Br)cc1	nt	-2%	-10%	-2%	14%	19%
CCOC(=O)c1ccc(NS(=O)(=O)c2ccc3c(c2)CCN3C(=O)CC)cc1	nt	1%	-5%	-10%	4%	17%
CCOC(=O)c1sc(N/N=C/c2cc(Br)c(O)c(OC)c2)nc1C	?	?	35µM*	-21%	?	32µM*
O=[N+]([O-])CC(=Nc1ccc(Cl)cc1)N/N=C\c1oc(O)c2ccccc12	-3%[11.6 µM]	-26%	40µM*	-3%	71%	1%
Cc1ccc(C(=O)Nc2nc(-c3ccccn3)cs2)o1	-10%	-16%	-20%	-2%	-45%	-16%
Cc1ccc(/C=C(\C#N)C(=O)Nc2cccc(Br)c2)o1	nt	-23%	nt	-51%	-15%	31%
CCCCN(C(=O)Cn1ncc(Cl)c(Cl)c1=O)c1c(N)n(CC(C)C)c(=O)[nH]c1=O	-34%	71µM*	28µM*	-20%	16µM*	22µM*
Cc1ccc(C)c(NC(=O)Cn2c(=O)nc(-c3ccccc3)c3ccccc32)c1	nt	-8%[60.1 µM]	?	0%	21%	5%
Cc1ccc(C(=O)Oc2cc(-c3ccc4c(c3)OCO4)cc(=O)c3c(C)oc(C)c23)cc1	nt	-32%	79µM*	7%	?	-19%
